In the supplement of paper PMC10849652:
About 8,800 targets were measured; listed, in parts, are those with a hit and a random draw of the rest. About 0.5% of all pairs of compound and target were hits.

Key:
Assay in all cases: log2 fold change, soluble protein after heating vs DMSO (PISA); higher = thermal stabilisation; K562 lysate, 10 uM; active = over 0.2 and 3.5 SD of the protein, either way, in both replicates (recomputed)
[1] = compound: C1=CC=C(C=C1)[C@H](COC2=CC3=C(C=C2)NC(=O)N3)NC(=O)C4=CC=CN(C4=O)CC5=CC(=C(C=C5)F)F
Outline: (§1)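 Quantification was by TMTpro 16plex LC-MS/MS with equalised channel sums, applied to the supernatant after 21,000xg for 90 min. Samples were crude K562 extract at 1 mg/mL protein in PBS pH 7.4 with 1 mM MgCl2, treated with 10 μM compound for 30 min, heated for 3 min across 48°C-58°C, pooled and brought to 0.5% NP-40 at 4°C. Values are log-two fold changes in thermal stability relative to solvent controls, from duplicates.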

[2] = compound: CC1=C(SC2=C1C(=N[C@H](C3=NN=C(N32)C)CC(=O)N)C4=CC=C(C=C4)Cl)C
Outline: as §1

[3] = compound: CC1=C2C(=CC=C1)N=C(N(C2=O)C3=CC=CC=C3C)CN4C=NC5=C(N=CN=C54)N
Outline: as §1

[4] = compound: Cc1sc2c(c1C)C(c1ccc(Cl)cc1)=N[C@@H](CC(=O)OC(C)(C)C)c1nnc(C)n1-2
Outline: as §1

[5] = compound: c1ccc([C@@H]2C[C@H]2NC2CCNCC2)cc1
Outline: as §1

Measured: log2 fold change

KLC1 isoform 6 (UniProt Q07866)
inactive: [1] 0.001 | [2] 0.014 | [3] 0.027 | [4] 0.001 | [5] 0.033

MAP2K5 (UniProt Q13163)
inactive: [1] -0.046 | [2] 0.155 | [3] -0.045 | [4] -0.407 | [5] -0.02

MLH1 (UniProt P40692)
inactive: [1] -0.038 | [2] -0.006 | [3] 0.006 | [4] -0.012 | [5] 0.019

LRRC7 (UniProt Q96NW7)
UniProt Q96NW7, sequence (Q96NW7 whole entry, looked up): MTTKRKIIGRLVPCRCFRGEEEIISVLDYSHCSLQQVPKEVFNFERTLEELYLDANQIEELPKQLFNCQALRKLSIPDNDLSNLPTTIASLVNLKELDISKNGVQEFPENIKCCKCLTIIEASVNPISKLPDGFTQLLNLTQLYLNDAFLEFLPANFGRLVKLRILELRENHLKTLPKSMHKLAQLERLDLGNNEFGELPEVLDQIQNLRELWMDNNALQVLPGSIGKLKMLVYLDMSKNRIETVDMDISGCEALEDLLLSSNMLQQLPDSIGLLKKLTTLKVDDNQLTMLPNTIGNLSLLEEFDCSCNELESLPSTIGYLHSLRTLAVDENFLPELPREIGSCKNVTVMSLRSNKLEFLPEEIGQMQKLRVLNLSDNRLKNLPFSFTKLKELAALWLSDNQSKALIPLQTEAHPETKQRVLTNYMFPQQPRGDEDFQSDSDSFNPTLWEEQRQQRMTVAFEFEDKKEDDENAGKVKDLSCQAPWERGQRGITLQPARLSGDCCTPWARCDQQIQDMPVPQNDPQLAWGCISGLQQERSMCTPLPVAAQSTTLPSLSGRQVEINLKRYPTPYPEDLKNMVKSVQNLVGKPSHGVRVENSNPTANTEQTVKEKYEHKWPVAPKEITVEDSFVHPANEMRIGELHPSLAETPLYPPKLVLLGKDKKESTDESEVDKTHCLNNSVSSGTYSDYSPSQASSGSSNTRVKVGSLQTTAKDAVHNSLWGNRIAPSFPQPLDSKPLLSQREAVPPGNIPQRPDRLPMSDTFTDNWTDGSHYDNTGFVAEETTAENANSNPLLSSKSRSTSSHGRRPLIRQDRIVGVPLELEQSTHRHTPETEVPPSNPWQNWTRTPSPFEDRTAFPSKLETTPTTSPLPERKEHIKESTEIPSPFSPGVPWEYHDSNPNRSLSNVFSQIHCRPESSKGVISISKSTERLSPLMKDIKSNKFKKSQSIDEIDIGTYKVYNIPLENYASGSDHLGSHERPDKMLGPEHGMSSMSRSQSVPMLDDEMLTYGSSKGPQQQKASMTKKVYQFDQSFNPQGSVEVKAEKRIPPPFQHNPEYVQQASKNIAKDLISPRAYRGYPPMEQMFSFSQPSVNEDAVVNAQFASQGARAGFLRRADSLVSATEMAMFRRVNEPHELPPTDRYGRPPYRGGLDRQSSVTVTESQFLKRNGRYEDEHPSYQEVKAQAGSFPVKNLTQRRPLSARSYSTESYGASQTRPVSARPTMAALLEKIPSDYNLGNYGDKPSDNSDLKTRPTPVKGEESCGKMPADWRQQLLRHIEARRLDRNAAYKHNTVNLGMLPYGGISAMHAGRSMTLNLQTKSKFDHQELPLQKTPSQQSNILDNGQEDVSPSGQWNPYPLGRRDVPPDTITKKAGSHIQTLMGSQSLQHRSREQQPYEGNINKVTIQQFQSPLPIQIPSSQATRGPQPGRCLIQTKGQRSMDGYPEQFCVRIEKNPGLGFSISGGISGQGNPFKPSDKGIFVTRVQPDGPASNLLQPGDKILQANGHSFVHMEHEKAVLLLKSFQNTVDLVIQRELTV
inactive: [1] -0.001 | [2] -0.047 | [3] -0.309 | [4] 0 | [5] -0.001

LSM8 (UniProt O95777)
inactive: [1] -0.057 | [2] -0.012 | [3] 0.017 | [4] -0.004 | [5] -0.029

MOSPD2 (UniProt Q8NHP6)
inactive: [1] -0.024 | [2] 0.029 | [3] 0.047 | [4] -0.078 | [5] -0.013

LTN1 isoform 3 (UniProt O94822)
inactive: [1] -0.059 | [2] 0 | [3] 0.027 | [4] -0.025 | [5] 0.04

MAP1S (UniProt Q66K74)
inactive: [1] 0.029 | [2] 0.011 | [3] 0.021 | [4] 0.019 | [5] 0.018

KNL1 (UniProt Q8NG31)
inactive: [1] 0.009 | [2] 0.003 | [3] -0.004 | [4] -0.03 | [5] -0.001

LRRC40 (UniProt Q9H9A6)
inactive: [1] 0.001 | [2] 0.003 | [3] 0.003 | [4] 0.012 | [5] 0.034

LRCH3 (UniProt Q96II8)
inactive: [1] -0.038 | [2] -0.044 | [3] 0.025 | [4] -0.014 | [5] -0.028

MMS22L (UniProt Q6ZRQ5)
inactive: [1] -0.062 | [2] -0.027 | [3] -0.038 | [4] 0.07 | [5] 0.11

KLC1 isoform 10 (UniProt Q07866)
inactive: [1] -0.094 | [2] -0.063

MICB, A0A140T979
inactive: [1] 0.028 | [2] -0.012 | [3] -0.003 | [4] 0.026 | [5] 0.019

KIF4B (UniProt Q2VIQ3)
inactive: [1] 0.035 | [2] 0.009 | [3] -0.02 | [4] 0.029 | [5] 0.013

MBD2 (UniProt Q9UBB5)
inactive: [1] 0.042 | [2] 0.008 | [3] -0.028 | [4] 0.065 | [5] 0.027

MED14 (UniProt O60244)
inactive: [1] -0.037 | [2] 0.035 | [3] 0.034 | [4] -0.029 | [5] 0

MAP4K4 isoform 3 (UniProt O95819)
inactive: [1] 0.022 | [2] 0.029 | [3] 0.015 | [4] -0.021 | [5] 0.083

MORC3 (UniProt Q14149)
UniProt Q14149, sequence (Q14149 whole entry, looked up): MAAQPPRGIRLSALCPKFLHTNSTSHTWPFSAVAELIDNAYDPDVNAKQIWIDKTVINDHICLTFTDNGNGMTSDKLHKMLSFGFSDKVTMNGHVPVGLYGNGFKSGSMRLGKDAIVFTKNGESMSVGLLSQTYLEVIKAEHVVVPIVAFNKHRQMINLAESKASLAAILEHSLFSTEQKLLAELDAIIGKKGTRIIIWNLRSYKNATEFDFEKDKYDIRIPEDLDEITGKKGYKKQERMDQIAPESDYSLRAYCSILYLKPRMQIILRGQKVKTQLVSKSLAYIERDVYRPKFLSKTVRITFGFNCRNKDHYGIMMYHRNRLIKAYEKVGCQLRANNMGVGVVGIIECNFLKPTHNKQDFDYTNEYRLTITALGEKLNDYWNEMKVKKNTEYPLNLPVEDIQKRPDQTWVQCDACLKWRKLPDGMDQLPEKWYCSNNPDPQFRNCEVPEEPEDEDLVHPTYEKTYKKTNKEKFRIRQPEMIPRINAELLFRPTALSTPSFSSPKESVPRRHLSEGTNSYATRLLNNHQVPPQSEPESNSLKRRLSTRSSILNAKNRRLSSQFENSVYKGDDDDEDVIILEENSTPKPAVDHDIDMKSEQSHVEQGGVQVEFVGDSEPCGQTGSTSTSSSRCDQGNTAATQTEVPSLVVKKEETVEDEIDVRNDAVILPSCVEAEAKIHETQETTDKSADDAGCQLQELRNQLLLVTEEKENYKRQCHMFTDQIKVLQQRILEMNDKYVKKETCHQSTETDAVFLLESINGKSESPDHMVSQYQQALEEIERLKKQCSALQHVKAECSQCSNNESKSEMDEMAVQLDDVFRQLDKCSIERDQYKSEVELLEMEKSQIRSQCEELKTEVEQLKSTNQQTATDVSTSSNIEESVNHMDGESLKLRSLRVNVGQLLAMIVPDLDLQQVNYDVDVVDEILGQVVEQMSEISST
inactive: [1] 0.013 | [2] 0 | [3] 0.003 | [4] 0.013 | [5] 0.012

MLXIP (UniProt Q9HAP2)
UniProt Q9HAP2, sequence (Q9HAP2 whole entry, looked up): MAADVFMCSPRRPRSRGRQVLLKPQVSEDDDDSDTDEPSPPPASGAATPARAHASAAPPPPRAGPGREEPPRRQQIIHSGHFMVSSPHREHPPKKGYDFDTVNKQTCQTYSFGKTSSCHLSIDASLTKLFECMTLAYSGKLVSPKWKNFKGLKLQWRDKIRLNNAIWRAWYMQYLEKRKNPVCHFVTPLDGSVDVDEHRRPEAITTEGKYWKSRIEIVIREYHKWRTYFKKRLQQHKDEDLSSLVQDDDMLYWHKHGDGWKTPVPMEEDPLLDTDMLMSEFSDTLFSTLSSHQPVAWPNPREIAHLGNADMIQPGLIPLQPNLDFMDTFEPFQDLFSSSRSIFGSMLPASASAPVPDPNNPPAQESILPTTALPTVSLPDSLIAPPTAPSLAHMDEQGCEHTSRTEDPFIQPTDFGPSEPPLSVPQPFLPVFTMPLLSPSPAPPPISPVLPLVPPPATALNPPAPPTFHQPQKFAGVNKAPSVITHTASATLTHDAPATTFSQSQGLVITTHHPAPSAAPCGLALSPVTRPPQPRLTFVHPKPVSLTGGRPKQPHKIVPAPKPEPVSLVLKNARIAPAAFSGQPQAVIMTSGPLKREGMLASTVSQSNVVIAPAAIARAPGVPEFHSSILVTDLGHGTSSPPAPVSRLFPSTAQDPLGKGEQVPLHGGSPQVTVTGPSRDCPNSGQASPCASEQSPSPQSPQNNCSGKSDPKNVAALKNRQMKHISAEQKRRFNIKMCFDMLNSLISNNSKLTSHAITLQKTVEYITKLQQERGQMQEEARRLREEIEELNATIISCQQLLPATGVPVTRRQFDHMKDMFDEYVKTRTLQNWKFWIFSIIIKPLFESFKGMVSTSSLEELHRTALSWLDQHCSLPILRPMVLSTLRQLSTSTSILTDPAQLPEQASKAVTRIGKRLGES
inactive: [1] -0.063 | [2] 0.005 | [3] 0.018 | [4] 0.031 | [5] -0.025

MRPL12 (UniProt P52815)
inactive: [1] -0.084 | [2] 0.015 | [3] -0.022 | [4] 0.027 | [5] 0.047

MPP1 (UniProt Q00013)
inactive: [1] -0.01 | [2] 0.006 | [3] 0.024 | [4] 0.016 | [5] 0.044

MINDY1 isoform 3 (UniProt Q8N5J2)
inactive: [1] 0.017 | [2] 0.061 | [3] -0.003 | [4] 0.028

METTL2A (UniProt Q96IZ6)
inactive: [1] 0.003 | [2] -0.004 | [3] 0.046 | [4] 0 | [5] 0.106

MED17 (UniProt Q9NVC6)
inactive: [1] 0.009 | [2] 0.021 | [3] 0.016 | [4] 0.021 | [5] 0.02

MBOAT2 (UniProt Q6ZWT7)
inactive: [1] -0.011 | [2] 0 | [3] 0.121 | [4] -0.022 | [5] -0.017

MED8 isoform 2 (UniProt Q96G25)
inactive: [1] -0.047 | [2] -0.033 | [3] -0.048 | [4] -0.039 | [5] 0.063

MBTPS1 (UniProt Q14703)
inactive: [2] 0.141 | [3] 0.079 | [4] -0.063 | [5] 0.017
active: [1] -0.317

MAP4 isoform 5 (UniProt P27816)
inactive: [1] -0.065 | [2] 0.099 | [3] 0.163 | [4] 0.181

MAPK1 (UniProt P28482)
inactive: [1] 0.045 | [2] -0.006 | [3] -0.016 | [4] 0.039 | [5] 0.012

MAP2K7 isoform 4 (UniProt O14733)
inactive: [1] -0.072 | [2] -0.261 | [3] -0.038 | [4] 0.066 | [5] 0.079

MAP4K2 (UniProt Q12851)
inactive: [1] -0.088 | [2] 0.053 | [3] 0.022 | [4] -0.13 | [5] -0.087

MCMBP isoform 2 (UniProt Q9BTE3)
inactive: [1] 0.045 | [2] 0.02 | [3] 0.007 | [4] 0.018

KRIT1 (UniProt O00522)
inactive: [1] -0.026 | [2] -0.041 | [3] 0.099 | [4] -0.082

MINK1 (UniProt Q8N4C8)
UniProt Q8N4C8, sequence (Q8N4C8 whole entry, looked up): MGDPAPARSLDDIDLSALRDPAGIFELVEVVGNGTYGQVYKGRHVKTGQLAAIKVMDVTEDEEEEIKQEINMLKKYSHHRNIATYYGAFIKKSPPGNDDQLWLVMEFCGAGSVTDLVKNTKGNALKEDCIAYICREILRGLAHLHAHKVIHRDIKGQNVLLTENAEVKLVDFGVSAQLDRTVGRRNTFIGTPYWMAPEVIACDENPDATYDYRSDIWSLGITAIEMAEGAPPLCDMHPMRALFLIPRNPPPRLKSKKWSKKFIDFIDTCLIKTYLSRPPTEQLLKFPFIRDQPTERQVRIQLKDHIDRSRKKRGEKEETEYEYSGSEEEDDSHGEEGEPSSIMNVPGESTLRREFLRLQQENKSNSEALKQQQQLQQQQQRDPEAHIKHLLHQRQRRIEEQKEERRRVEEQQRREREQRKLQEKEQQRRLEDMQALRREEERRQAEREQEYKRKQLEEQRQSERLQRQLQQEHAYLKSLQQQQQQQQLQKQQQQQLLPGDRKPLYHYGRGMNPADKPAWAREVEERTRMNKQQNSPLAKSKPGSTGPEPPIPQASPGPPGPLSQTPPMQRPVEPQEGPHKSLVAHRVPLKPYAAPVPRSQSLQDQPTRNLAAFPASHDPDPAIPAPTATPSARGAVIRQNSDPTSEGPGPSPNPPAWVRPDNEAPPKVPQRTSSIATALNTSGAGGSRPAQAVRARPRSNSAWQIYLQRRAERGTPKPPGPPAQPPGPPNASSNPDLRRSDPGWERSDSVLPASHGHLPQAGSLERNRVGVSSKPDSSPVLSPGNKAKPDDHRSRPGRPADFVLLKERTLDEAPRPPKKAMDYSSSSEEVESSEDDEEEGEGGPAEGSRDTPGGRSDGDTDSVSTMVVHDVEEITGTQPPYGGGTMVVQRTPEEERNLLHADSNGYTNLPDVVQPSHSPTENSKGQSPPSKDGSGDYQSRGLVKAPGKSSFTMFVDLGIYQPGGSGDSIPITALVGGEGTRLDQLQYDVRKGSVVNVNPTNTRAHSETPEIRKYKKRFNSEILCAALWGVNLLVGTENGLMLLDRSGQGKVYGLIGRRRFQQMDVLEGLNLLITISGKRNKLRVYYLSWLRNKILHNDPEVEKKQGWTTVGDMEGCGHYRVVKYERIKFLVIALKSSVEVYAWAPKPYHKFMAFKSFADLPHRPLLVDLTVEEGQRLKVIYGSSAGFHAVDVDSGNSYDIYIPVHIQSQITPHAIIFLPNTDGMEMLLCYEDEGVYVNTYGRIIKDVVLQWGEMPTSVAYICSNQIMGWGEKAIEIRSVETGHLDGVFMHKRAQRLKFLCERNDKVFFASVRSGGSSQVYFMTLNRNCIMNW
inactive: [1] 0.069 | [2] 0.092 | [3] -0.149 | [4] -0.066 | [5] 0.086

MARK1 (UniProt Q9P0L2)
inactive: [1] -0.034 | [2] 0.036 | [3] 0.019 | [4] -0.006 | [5] 0.116

LAMP1 (UniProt P11279)
inactive: [1] -0.006 | [2] 0.008 | [3] 0.017 | [4] -0.125 | [5] -0.299

KLHL12 isoform 2 (UniProt Q53G59)
inactive: [1] 0.152 | [2] -0.049 | [3] -0.013 | [4] 0.161

LETM1 (UniProt O95202)
inactive: [1] 0.006 | [2] -0.017 | [3] 0.002 | [4] 0.042 | [5] -0.053

KNOP1 (UniProt Q1ED39)
inactive: [1] 0.078 | [2] 0.029 | [3] 0.177 | [4] -0.162 | [5] 0.032

MCMBP (UniProt Q9BTE3)
inactive: [1] -0.016 | [2] 0.035 | [3] 0.019 | [4] -0.013 | [5] 0.057

MOCS3 (UniProt O95396)
inactive: [1] -0.056 | [2] -0.019 | [3] 0.278 | [4] 0.025 | [5] -0.176

MORC2 (UniProt Q9Y6X9)
inactive: [1] -0.068 | [2] 0.043 | [3] 0.049 | [4] -0.014 | [5] 0.018

MAP2K4 isoform 2 (UniProt P45985)
inactive: [1] -0.018 | [2] 0.005 | [3] -0.065 | [4] -0.013 | [5] 0.188

MARK3 (UniProt P27448)
inactive: [1] 0.02 | [2] 0.069 | [3] 0.118 | [4] -0.06 | [5] 0.053

KIF2C (UniProt Q99661)
inactive: [1] -0.022 | [2] -0.023 | [3] -0.009 | [4] 0.052 | [5] 0.032

MAPKAPK3 (UniProt Q16644)
UniProt Q16644, sequence (Q16644 whole entry, looked up): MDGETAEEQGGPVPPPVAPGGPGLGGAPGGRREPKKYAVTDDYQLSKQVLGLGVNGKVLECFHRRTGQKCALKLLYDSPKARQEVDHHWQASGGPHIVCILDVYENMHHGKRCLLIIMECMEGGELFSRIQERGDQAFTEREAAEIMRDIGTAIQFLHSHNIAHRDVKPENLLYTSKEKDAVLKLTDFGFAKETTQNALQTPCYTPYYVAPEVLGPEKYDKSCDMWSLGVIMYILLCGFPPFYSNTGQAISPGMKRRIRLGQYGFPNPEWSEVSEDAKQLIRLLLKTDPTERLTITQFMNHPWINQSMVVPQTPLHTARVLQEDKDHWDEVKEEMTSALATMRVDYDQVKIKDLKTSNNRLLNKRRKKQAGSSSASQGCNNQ
inactive: [1] 0.03 | [2] -0.031 | [3] -0.005 | [4] 0.009 | [5] 0.019

MRPL10 isoform 2 (UniProt Q7Z7H8)
inactive: [1] -0.053 | [2] 0.097 | [3] 0.023 | [4] -0.026 | [5] 0.016

METTL7A (UniProt Q9H8H3)
inactive: [1] 0.069 | [2] -0.059 | [3] -0.078 | [4] -0.008 | [5] -0.074

MRPL28 (UniProt Q13084)
inactive: [1] -0.002 | [2] -0.062 | [3] -0.026 | [4] 0.066 | [5] 0.356

MGAT5 (UniProt Q09328)
inactive: [1] 0.088 | [2] -0.027 | [3] -0.171 | [4] 0.017 | [5] 0.083

MAPK8 isoform 3 (UniProt P45983)
inactive: [1] -0.01 | [2] 0.03 | [3] 0.004 | [4] 0.071 | [5] -0.026

MAST2 (UniProt Q6P0Q8)
inactive: [1] -0.257 | [2] 0.027 | [3] 0.073 | [4] -0.074 | [5] -0.028

MAPK12 (UniProt P53778)
inactive: [1] 0.029 | [2] 0.068 | [3] -0.015 | [4] -0.002 | [5] 0.307
